# Calls of active or inactive are those of the source. Rule for the calls: active = hit-call score of the fitted dose curve at least 0.9, where 1 is the maximum; inactive = score below 0.9.
# Read-out: Tissue plasminogen activator (tPA), PLAT (gene 5327)
# Experiment: BSK_BE3C_tPA: BioMAP Diversity Plus: BE3C Assay for Tissue plasminogen activator (tPA) Biomarker Activity (AID 2283041)
# Settings: primary human bronchial epithelial cells; actives raise or lower the signal
# Experimental: BSK_BE3C is a cell-based, multiplexed-readout assay that uses bronchial epithelial cell, a human lung primary cell, with measurements taken at 24 hours after chemical dosing in a 96-well plate.BSK_BE3C_tPA is an assay component measured in the BSK_BE3C assay. It measures tPA antibody related to regulation of gene expression using ELISA technology.Data from the assay component BSK_BE3C_tPA was analyzed into 1 assay endpoint. This assay endpoint, BSK_BE3C_tPA, was analyzed with bidirectional fitting relative to DMSO as the negative control and baseline of activity. Using a type of binding reporter, gain or loss-of-signal activity can be used to understand changes in the signaling as they relate to the gene PLAT. Furthermore, this assay endpoint can be referred to as a primary readout, because this assay has produced multiple assay endpoints where this one serves a signaling function. To generalize the intended target to other relatable targets, this assay endpoint is annotated to the protease intended target family, where the subfamily is serine protease.
# The levels of cell surface (or secreted, indicated by the prefix "s") biomarker endpoints were measured by ELISA. Overt cytotoxicity to cells in confluent adherent cultures (all systems other than the BT system) was assessed by measuring total protein levels using sulforhodamine B (SRB) staining in parallel cultures at the time of biomarker measurements, indicated as SRB endpoints. For proliferation assays for adherent cell types, individual cell types are cultured at sub-confluence and relative cell numbers quantified by SRB staining at time points optimized for each system (48 h: 3C and CASM3C systems; 72 h: BT and HDF3CGF systems; 96 h: SAg system). SRB was performed by staining cells with 0.1% SRB after fixation with 10% TCA and reading wells at 560 nm.Viability and proliferation of PBMC (T cells) was quantified by Alamar Blue reduction for the SAg and BT systems. For PBMC viability (referred to as PBMC Cytotoxicity within the assay endpoint names), cells were plated (75,000/well in a 96-well plate) and then chemical samples added for 1 h before addition of activators, SEB and TSST-1 (20 ng/mL final concentration each). Cells were incubated for 90 h. Then, Alamar Blue (20 uL/well) (Invitrogen, Cat DAL1100) was added for 6 h, and the plates were read with a fluorescence microplate reader at 546/580 nm (excitation/emission). For PBMC proliferation, cells were plated and activated as above but incubated for only 16 h prior to addition of Alamar Blue. Plates were read after 6 h.
Compound,outcome,AC50
OC1OC[C@@H](O)[C@H](O)[C@H]1O (stereo not given in full),inactive,–
CCC(=O)OCc1ccccc1,inactive,–
COc1cc(C=O)ccc1OC(=O)C(C)C,inactive,–
C=C(C)C(=O)O[C@H]1C[C@@H]2CC[C@@]1(C)C2(C)C,–,20 µM (active)
Nc1cc([N+](=O)[O-])ccc1O,inactive,–
C=CCOC(=O)CCC1CCCCC1,inactive,–
CC(=O)OCCC(C)CC(C)(C)C (stereo not given),inactive,–
O=C(O)C[C@H](O)C[C@H](O)/C=C/c1c(C2CC2)nc2ccccc2c1-c1ccc(F)cc1,–,0.0843 µM (active)
CC(C)Oc1ccccc1O,inactive,–
CCn1c2ccccc2c2cc(N)ccc21,–,3.97 µM (active)
CC(C)(COC(=O)c1ccccc1)COC(=O)c1ccccc1,inactive,–
OC[C@H]1O[C@H](O[C@]2(CCl)O[C@H](CCl)[C@@H](O)[C@@H]2O)[C@H](O)[C@@H](O)[C@H]1Cl,inactive,–
O=C(O)c1cn(C2CC2)c2cc(N3CCNCC3)c(F)cc2c1=O,inactive,–
COC(=O)c1ccc(C)cc1,inactive,–
c1ccc2sc(SN(C3CCCCC3)C3CCCCC3)nc2c1,inactive,–
C[C@H]1C[C@@H]2[C@H]([C@@H](O)C[C@@]3(C)[C@H]2CC[C@]3(O)C(=O)CO)[C@@]2(C)C=CC(=O)C=C12,inactive,–
O=C(O)c1cn(-c2ccc(F)cc2)c2cc(N3CCNCC3)c(F)cc2c1=O,inactive,–
Cc1ccc(O)c(C(C)(C)C)c1,inactive,–
N#Cc1ccc(CC(=NNC(=O)Nc2ccc(OC(F)(F)F)cc2)c2cccc(C(F)(F)F)c2)cc1,inactive,–
CC1COc2ccccc2N1C(=O)C(Cl)Cl (stereo not given),–,3.04 µM (active)

Compound,outcome,AC50
CCCCCCCCCCCCCCCCCC(=O)OCC(CC)CCCC (stereo not given),inactive,–
CC(=O)[C@H]1CC[C@H]2[C@@H]3CC=C4C[C@@H](O)CC[C@]4(C)[C@H]3CC[C@]12C,inactive,–
BrC1CCC(Br)C(Br)CCC(Br)C(Br)CCC1Br (stereo not given),inactive,–
Nc1cc([N+](=O)[O-])ccc1Cl,inactive,–
Cc1ccc2n[nH]nc2c1,inactive,–
O=C1OC2(c3cc(Br)c(O)c(Br)c3Oc3c2cc(Br)c(O)c3Br)c2c(Cl)c(Cl)c(Cl)c(Cl)c21,–,0.744 µM (active)
O=P(c1ccccc1)(c1ccccc1)c1ccccc1,inactive,–
CC[Si](OC(C)=O)(OC(C)=O)OC(C)=O,inactive,–
CCCCC(CC)COCCC#N (stereo not given),inactive,–
CCCCC/C=C/C=C/C=O,inactive,–
CNC[C@H](O)c1cccc(O)c1,inactive,–
O=C(O)c1ccc([N+](=O)[O-])cc1,inactive,–
CN(CCOc1ccc(CC2SC(=O)NC2=O)cc1)c1ccccn1 (stereo not given),inactive,–
CC(=O)O[C@]1(C(C)=O)CC[C@H]2[C@@H]3C[C@H](C)C4=CC(=O)CC[C@]4(C)[C@H]3CC[C@@]21C,inactive,–
CCCCC(CC)COC(=O)/C=C\C(=O)OCC(CC)CCCC (stereo not given),inactive,–
O=C=NC1CCC(CC2CCC(N=C=O)CC2)CC1 (stereo not given),inactive,–
O=[N+]([O-])c1cc(C(F)(F)F)ccc1Cl,inactive,–
Cc1ccc(Nc2ccc(O)c3c2C(=O)c2ccccc2C3=O)cc1,inactive,–
O=C1CCCCCCCCCCCCCCO1,–,12.7 µM (active)
CCc1c(C)cc(N)c(CC)c1N,inactive,–

# From PubChem BioAssay (EPA / NIEHS)
